Most compounds without a hit are left out; they make up all but 1.2% or so of the library.
Shn3 inh set2: Schnurri-3 reporter inhibition in Clone20 osteoblasts; Clone20 osteoblast Shn3 3'UTR firefly luciferase, 24 h; inhibition, % at 12.5 µM; hit rate 0.52% among 360,000; AID 588674;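 active means mean inhibition of at least 75% with every replicate also reaching 75%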
EBV LMP1 NFkB: reduces LMP1-driven NF-kappaB luciferase signal | LMP1-induced NF-kappaB luciferase reporter cells, luminescence | inhibition, % at 12.5 µM | hit rate 0.69% among 350,000 | AID 504558; in the data active means inhibition above about 41%
NCOA2 inhibitor: inhibits human steroid receptor coactivator 2; Q15596; HEK293 GAL4-SRC2 luciferase reporter, luminescence; inhibition, % at 9 µM; hit rate 0.17% among 370,000; AID 651957;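 active means inhibition above the mean inhibition of all tested compounds plus 3 SD, set per campaign, cut at about 52% in these data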
NCOA1 inh: inhibitors of human steroid receptor coactivator 1 (SRC1). Q15788. HEK293 GAL4-SRC1 luciferase reporter, luminescence. inhibition, % at 3.6 µM. hit rate 0.12% among 360,000. AID 588354;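 active means inhibition above the campaign mean plus 3 SD, with each screening campaign given its own cutoff, cut at about 60% in these data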
NCOA3 inh: inhibits human SRC3 coactivator; Q9Y6Q9; HEK293 GAL4-SRC3 luciferase reporter, luminescence; inhibition, % at 3.6 µM; hit rate 0.17% among 360,000; AID 588352;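 active means inhibition above a per-campaign cutoff, the mean of all compounds plus 3 SD, cut at about 60% in these data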;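 further: higher means less SRC3-driven luciferase light from the GAL4 reporter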
LRH-1 inv ag: NR5A2 inverse agonism in reporter assay; O00482; HEK293T StAR-luciferase reporter, LRH-1 transfected, 24 h; AID 602396; inhibition, % at 3.6 µM; hit rate 0.13% among 360,000;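 active means inhibition above the mean inhibition of all tested compounds plus 3 SD, cut at about 73% in these data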
Target sequence (O00482 whole entry, looked up): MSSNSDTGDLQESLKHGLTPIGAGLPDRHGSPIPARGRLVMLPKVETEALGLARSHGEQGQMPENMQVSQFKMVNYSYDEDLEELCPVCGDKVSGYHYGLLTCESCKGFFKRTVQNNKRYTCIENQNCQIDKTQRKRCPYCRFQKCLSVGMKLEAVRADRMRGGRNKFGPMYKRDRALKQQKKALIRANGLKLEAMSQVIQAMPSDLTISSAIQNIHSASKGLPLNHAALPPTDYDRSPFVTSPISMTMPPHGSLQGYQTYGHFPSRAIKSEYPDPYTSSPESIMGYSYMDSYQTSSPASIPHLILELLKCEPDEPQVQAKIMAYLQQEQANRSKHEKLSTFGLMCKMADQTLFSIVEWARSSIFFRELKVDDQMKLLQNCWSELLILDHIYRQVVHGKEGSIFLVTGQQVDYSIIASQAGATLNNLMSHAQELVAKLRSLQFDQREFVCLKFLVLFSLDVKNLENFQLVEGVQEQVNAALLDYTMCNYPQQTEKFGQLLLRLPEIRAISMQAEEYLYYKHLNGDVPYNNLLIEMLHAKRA
A number is an active result.

What do the screens show for `CCCCCCCCNS(=O)(=O)/C=C/c1ccc(OC)cc1CNC(=O)OC(C)(C)C`?
NCOA2 inhibitor: inactive

What do the screens show for `Cc1nn(-c2ccccc2)c(Cl)c1C(=O)NC1CCCCC1`?
Shn3 inh set2: inactive; EBV LMP1 NFkB: inactive; NCOA2 inhibitor: inactive; NCOA1 inh: inactive; NCOA3 inh: inactive; LRH-1 inv ag: inactive

How did COc1cc(OC)cc(-c2c(C#Cc3ccsc3)c3cc(-c4cc(OC)c(OC)c(OC)c4)ccc3n2C)c1 do in these assays?
Shn3 inh set2: inactive; EBV LMP1 NFkB: 89; NCOA2 inhibitor: inactive; NCOA1 inh: inactive; NCOA3 inh: inactive; LRH-1 inv ag: inactive

Results for NC1=[N+](Cc2ccccc2)C[C@H]2C(=C3CCCC[C@H]3n3c(=O)n(-c4ccccc4)c(=O)n32)N1 ?
NCOA2 inhibitor: inactive

What do the screens show for `Oc1cc(NCc2ccc(F)cc2)cc2cccnc12`?
Shn3 inh set2: inactive; EBV LMP1 NFkB: inactive; NCOA2 inhibitor: inactive; NCOA1 inh: inactive; NCOA3 inh: inactive; LRH-1 inv ag: inactive

What do the screens show for `COC(=O)c1cc2c(c3c4cc(F)ccc4n(S(=O)(=O)c4ccc(OC)cc4)c13)C(=O)N(Cc1ccccc1OC)C2`?
NCOA2 inhibitor: inactive

How did COC(=O)[C@]12C[C@H](CC(=O)NCc3cccc(C(F)(F)F)c3)C(=O)N(Cc3ccco3)C1=C[C@H](C1CCCC1)O[C@@H]2C do in these assays?
NCOA2 inhibitor: inactive

How did C[C@H]1CCC/C=C/C(=O)c2c(cc(O)c(Cl)c2O)CC(=O)O1 do in these assays?
NCOA2 inhibitor: inactive

Results for COCC(=O)OC1CCn2c1nc1c2C(=O)C(C)=C(NC(C)=O)C1=O (stereo unspecified) ?
Shn3 inh set2: 89; EBV LMP1 NFkB: 87; NCOA2 inhibitor: 73; NCOA1 inh: 90; NCOA3 inh: 88; LRH-1 inv ag: 96

What do the screens show for `COCCCNCC1C(Oc2ccc(Cl)cc2)C(=O)N1c1ccccc1C` (stereo unspecified)?
Shn3 inh set2: inactive; EBV LMP1 NFkB: 76; NCOA2 inhibitor: inactive; NCOA1 inh: inactive; NCOA3 inh: inactive; LRH-1 inv ag: inactive

What do the screens show for `COCC(=O)N1CCC(C(=O)NCC2COc3ccccc3O2)CC1` (stereo unspecified)?
NCOA2 inhibitor: inactive

What do the screens show for `Clc1ccc(-n2ncc3c(N4CCCC4)ncnc32)cc1`?
Shn3 inh set2: inactive; EBV LMP1 NFkB: 52; NCOA2 inhibitor: inactive; NCOA1 inh: inactive; NCOA3 inh: inactive; LRH-1 inv ag: inactive

What do the screens show for `CN(C(=O)OC(C)(C)C)c1ccc(-c2nc3ccccc3s2)cc1`?
Shn3 inh set2: inactive; EBV LMP1 NFkB: 81; NCOA2 inhibitor: 85; NCOA1 inh: 86; NCOA3 inh: 87; LRH-1 inv ag: 85

How did COc1cccc(/C=N/Nc2ncnc(Cl)c2N)c1O do in these assays?
Shn3 inh set2: inactive; EBV LMP1 NFkB: 65.4; NCOA2 inhibitor: inactive; NCOA1 inh: inactive; NCOA3 inh: 65.7; LRH-1 inv ag: inactive

Results for COc1cccc(/C=C2/SC(=S)N(CCCC(=O)Nc3ccc(O)cc3)C2=O)c1 ?
Shn3 inh set2: inactive; EBV LMP1 NFkB: inactive; NCOA2 inhibitor: 53; NCOA1 inh: inactive; NCOA3 inh: inactive; LRH-1 inv ag: inactive

How did N=c1n(Cc2ccccc2)c2ccccc2n1CC(O)COc1ccc(Cl)cc1Cl (stereo unspecified) do in these assays?
Shn3 inh set2: 92.2; EBV LMP1 NFkB: inactive; NCOA2 inhibitor: inactive; NCOA1 inh: inactive; NCOA3 inh: inactive; LRH-1 inv ag: inactive

How did COC(=O)[C@]12C[C@H](CC(=O)NCCCCc3ccccc3)C(=O)N(Cc3ccccc3)C1=C[C@H](COCc1ccccc1)O[C@@H]2C do in these assays?
NCOA2 inhibitor: inactive

How did C=C1C(=O)[C@]23C[C@H]1CC[C@H]2[C@]1(C)[C@@H](OC(C)=O)CC[C@@](C)(C(=O)OC)[C@H]1C[C@@H]3OC(C)=O do in these assays?
Shn3 inh set2: 96; NCOA2 inhibitor: inactive; NCOA1 inh: inactive; NCOA3 inh: inactive; LRH-1 inv ag: inactive

Results for CSc1oc(-c2ccc(F)cc2)nc1S(=O)(=O)c1ccc(F)cc1 ?
Shn3 inh set2: inactive; EBV LMP1 NFkB: 89; NCOA2 inhibitor: inactive; NCOA1 inh: inactive; NCOA3 inh: inactive; LRH-1 inv ag: inactive

How did Cc1ccc(/C=C2\SC(=S)N(CCCC(=O)NC3CCCC3)C2=O)cc1 do in these assays?
Shn3 inh set2: inactive; EBV LMP1 NFkB: 55; NCOA2 inhibitor: 89; NCOA1 inh: inactive; NCOA3 inh: inactive; LRH-1 inv ag: inactive

Results for CCCSc1cc(NCCOC(=O)CCC)c([N+](=O)[O-])c2nonc12 ?
Shn3 inh set2: inactive; EBV LMP1 NFkB: inactive; NCOA2 inhibitor: inactive; NCOA1 inh: inactive; NCOA3 inh: inactive; LRH-1 inv ag: inactive

How did COc1ccc(Nc2nc(N3CCCC3)c3ccccc3n2)cc1 do in these assays?
Shn3 inh set2: 87; EBV LMP1 NFkB: inactive; NCOA2 inhibitor: inactive; NCOA1 inh: inactive; NCOA3 inh: inactive; LRH-1 inv ag: inactive

How did COC(=O)[C@]12C[C@H](CC(=O)NCCc3ccccc3OC)C(=O)N(Cc3ccc(Cl)cc3Cl)C1=C[C@H](COCc1ccccc1)O[C@@H]2C do in these assays?
NCOA2 inhibitor: inactive

What do the screens show for `C[C@@]12C(=O)OC(=O)[C@]1(C)C1CCC2O1`?
Shn3 inh set2: 94.1; EBV LMP1 NFkB: inactive; NCOA2 inhibitor: 61.5; NCOA1 inh: inactive; NCOA3 inh: 70.9; LRH-1 inv ag: inactive

How did CCOC(=O)[C@H]1[C@H]2COc3ccc(C)cc3[C@@H]2N2C(=O)CN(Cc3ccc(Cl)cc3)C(=O)[C@@]12C do in these assays?
Shn3 inh set2: inactive; EBV LMP1 NFkB: inactive; NCOA2 inhibitor: inactive; NCOA1 inh: inactive; NCOA3 inh: inactive; LRH-1 inv ag: inactive

Results for O=C(NCc1cccs1)C1CCN(S(=O)(=O)c2ccc([N+](=O)[O-])cc2)CC1 ?
NCOA2 inhibitor: inactive

Results for Cc1nc2cc(-c3ccc(Cl)cc3)nn2c(C)c1CCC(=O)NC(C)c1ccc2c(c1)OCCO2 (stereo unspecified) ?
Shn3 inh set2: inactive; EBV LMP1 NFkB: inactive; NCOA2 inhibitor: 73.0; NCOA1 inh: inactive; NCOA3 inh: inactive; LRH-1 inv ag: inactive

Results for N=c1c2c(-c3ccccc3)c(-c3ccccc3)n(Cc3ccco3)c2ncn1CCCO ?
Shn3 inh set2: inactive; NCOA2 inhibitor: inactive; NCOA1 inh: inactive; NCOA3 inh: inactive; LRH-1 inv ag: inactive

Results for CC(C)CN1C(=O)[C@@]2(CC(=O)N(C)C2c2ccccc2)c2cc(-n3cc(CCCC#N)nn3)ccc21 (stereo partly specified) ?
NCOA2 inhibitor: inactive

Bioassay records from PubChem BioAssay.
